Common to all, as to experiment: DAPPL (digital affinity profiling via proximity ligation, sequencing); 10 mM Tris-HCl pH 7.5, 50 mM NaCl, 1 mM DTT, 4% glycerol, room temperature, 30 min; GST-TFs on glutathione beads, 16-mer random dsDNA library, 0.1% formaldehyde crosslink after washing; high values mean tight binding
For one assay, the target named is T1, FEV (Homo sapiens, UniProt Q99581 1-238).
T1 sequence: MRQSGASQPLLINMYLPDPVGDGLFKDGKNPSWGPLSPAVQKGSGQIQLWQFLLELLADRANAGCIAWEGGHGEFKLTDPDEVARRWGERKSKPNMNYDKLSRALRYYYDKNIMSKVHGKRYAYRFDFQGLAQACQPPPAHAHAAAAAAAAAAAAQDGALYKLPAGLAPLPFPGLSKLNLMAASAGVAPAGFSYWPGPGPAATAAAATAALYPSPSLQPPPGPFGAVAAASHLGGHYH
The note with it: protein: recombinant; tags: N-terminal GST; dsDNA, one strand shown. The gist of the method:
(§1)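 Sequencing on an Illumina NextSeq500 followed washing, crosslinking with 0.1% formaldehyde, proximity ligation (BsaI/T4 ligase, 1 h, 37 °C) and PCR amplification of pools that had been incubated for 30 min at room temperature with 200 nmole of a random double-stranded 16-mer DNA library in Tris/NaCl/DTT/glycerol buffer. Each pool held DNA-barcoded human transcription factors, expressed in yeast as GST fusions and captured on glutathione beads, plus a tag-only sample. Binding signal is a hexamer's read frequency for a factor divided by its frequency in the tag-only sample.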

The target in another assay is ETV5 (Homo sapiens, UniProt P41161 1-510). As to conditions: protein: recombinant; tags: N-terminal GST; dsDNA, one strand shown. The method in brief:
as §1

A further assay concerns the target HSF1 (Homo sapiens, UniProt Q00613 1-529). The note with it: protein: recombinant; tags: N-terminal GST; chain copies: 3; dsDNA, one strand shown. The method in brief: as §1
The target of the next assay is T2, SPIC (Homo sapiens, UniProt Q8N5J4 1-248).
T2 sequence: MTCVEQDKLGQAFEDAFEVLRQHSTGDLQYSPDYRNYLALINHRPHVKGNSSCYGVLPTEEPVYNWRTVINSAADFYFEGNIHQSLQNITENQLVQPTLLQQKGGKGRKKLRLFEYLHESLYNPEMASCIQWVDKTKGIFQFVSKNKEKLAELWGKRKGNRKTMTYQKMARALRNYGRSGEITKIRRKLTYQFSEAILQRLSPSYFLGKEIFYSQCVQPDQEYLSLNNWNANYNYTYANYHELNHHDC
The note with it: protein: recombinant; tags: N-terminal GST; dsDNA, one strand shown. The gist of the method:
as §1

A further assay deals with ELF4 (Homo sapiens, UniProt Q99607 1-663). The note with it: protein: recombinant; tags: N-terminal GST; dsDNA, one strand shown. The gist of the method: as §1
Sequence of ELF4 (Q99607 whole entry): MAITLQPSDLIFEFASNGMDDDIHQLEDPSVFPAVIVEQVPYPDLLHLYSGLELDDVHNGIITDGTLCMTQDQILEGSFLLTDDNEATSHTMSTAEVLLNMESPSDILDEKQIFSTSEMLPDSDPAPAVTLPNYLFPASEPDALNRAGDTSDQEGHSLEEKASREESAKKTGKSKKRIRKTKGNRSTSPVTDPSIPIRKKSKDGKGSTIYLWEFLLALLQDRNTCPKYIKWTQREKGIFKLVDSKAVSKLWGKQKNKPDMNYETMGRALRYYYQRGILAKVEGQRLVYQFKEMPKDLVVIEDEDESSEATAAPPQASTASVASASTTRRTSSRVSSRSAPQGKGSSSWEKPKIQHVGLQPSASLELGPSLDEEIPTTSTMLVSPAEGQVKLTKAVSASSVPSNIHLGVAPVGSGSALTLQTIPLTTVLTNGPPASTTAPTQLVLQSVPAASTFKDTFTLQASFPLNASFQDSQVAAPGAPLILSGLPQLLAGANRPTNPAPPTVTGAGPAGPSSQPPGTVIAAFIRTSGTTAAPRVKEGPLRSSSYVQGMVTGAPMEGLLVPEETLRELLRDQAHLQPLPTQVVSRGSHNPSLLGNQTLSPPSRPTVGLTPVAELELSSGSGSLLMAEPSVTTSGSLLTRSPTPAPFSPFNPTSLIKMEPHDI
In the next assay the target is T3, ELK4 (Homo sapiens, UniProt P28324-2 1-405).
T3 sequence: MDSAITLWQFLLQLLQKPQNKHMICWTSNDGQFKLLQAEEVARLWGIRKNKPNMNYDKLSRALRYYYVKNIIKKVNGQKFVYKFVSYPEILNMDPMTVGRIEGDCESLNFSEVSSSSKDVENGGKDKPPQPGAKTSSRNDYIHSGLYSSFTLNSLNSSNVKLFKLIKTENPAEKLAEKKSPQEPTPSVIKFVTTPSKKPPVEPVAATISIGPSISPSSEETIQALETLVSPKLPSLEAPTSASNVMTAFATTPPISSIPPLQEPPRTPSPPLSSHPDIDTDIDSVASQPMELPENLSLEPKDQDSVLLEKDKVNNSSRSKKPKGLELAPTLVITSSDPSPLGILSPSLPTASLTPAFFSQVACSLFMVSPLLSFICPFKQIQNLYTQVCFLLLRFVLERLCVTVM
The note with it: protein: recombinant; tags: N-terminal GST; dsDNA, one strand shown. The gist of the method:
as §1

The next assay deals with T4, ETV2 (Homo sapiens, UniProt O00321 1-342).
T4 sequence: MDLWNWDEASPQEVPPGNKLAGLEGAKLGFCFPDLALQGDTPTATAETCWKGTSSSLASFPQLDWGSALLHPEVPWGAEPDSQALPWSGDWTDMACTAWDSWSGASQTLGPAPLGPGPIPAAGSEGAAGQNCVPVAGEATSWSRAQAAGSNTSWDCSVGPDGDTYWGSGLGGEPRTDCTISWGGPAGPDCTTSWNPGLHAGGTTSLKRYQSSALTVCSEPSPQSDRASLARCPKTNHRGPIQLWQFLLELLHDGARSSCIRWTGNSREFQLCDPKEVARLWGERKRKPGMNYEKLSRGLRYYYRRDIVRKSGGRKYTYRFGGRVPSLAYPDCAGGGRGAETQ
As to conditions: protein: recombinant; tags: N-terminal GST; dsDNA, one strand shown. The gist of the method: as §1

Another assay has as its target T5, ELF3 (Homo sapiens, UniProt P78545 1-371).
T5 sequence: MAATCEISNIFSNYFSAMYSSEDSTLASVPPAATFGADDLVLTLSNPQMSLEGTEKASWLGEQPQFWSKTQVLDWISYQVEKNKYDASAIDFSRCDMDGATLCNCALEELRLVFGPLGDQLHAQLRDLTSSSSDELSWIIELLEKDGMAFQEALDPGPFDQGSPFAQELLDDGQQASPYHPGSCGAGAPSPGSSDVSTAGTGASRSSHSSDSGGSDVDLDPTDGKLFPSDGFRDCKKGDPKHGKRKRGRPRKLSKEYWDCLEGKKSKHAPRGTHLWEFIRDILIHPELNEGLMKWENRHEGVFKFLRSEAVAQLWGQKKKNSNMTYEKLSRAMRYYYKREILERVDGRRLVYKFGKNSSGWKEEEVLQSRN
The note with it: protein: recombinant; tags: N-terminal GST; dsDNA, one strand shown. The gist of the method: as §1

For a further assay, the target named is CRX (Homo sapiens, UniProt O43186 1-299). As to conditions: protein: recombinant; tags: N-terminal GST; dsDNA, one strand shown. The method in brief: as §1
Sequence of CRX (O43186 whole entry): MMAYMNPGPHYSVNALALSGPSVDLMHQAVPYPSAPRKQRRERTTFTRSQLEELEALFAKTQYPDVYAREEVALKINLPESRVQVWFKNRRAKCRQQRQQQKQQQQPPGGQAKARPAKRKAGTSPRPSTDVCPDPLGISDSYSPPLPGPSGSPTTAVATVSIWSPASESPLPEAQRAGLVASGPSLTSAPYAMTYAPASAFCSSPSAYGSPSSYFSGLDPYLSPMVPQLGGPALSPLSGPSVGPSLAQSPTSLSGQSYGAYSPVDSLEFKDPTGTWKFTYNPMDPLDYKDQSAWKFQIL
Another assay deals with ETV1 (Homo sapiens, UniProt P50549 1-477). The note with it: protein: recombinant; tags: N-terminal GST; dsDNA, one strand shown. The gist of the method: as §1
Sequence of ETV1 (P50549 whole entry): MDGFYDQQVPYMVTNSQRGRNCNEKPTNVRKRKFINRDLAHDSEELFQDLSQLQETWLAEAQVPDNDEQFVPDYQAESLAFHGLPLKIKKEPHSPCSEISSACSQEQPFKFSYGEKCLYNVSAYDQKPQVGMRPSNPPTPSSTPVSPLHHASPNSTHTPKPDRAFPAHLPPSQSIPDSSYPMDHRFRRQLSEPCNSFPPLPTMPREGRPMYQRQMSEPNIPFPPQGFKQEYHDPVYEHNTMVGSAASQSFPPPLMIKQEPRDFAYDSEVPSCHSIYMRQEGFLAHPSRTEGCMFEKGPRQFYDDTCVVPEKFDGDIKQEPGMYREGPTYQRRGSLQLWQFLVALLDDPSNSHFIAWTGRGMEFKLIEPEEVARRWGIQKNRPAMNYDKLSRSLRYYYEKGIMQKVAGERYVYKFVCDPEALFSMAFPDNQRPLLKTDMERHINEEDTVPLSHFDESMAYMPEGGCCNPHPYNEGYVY
A further assay concerns the target T6, ERF (Homo sapiens, UniProt P50548 1-548).
T6 sequence: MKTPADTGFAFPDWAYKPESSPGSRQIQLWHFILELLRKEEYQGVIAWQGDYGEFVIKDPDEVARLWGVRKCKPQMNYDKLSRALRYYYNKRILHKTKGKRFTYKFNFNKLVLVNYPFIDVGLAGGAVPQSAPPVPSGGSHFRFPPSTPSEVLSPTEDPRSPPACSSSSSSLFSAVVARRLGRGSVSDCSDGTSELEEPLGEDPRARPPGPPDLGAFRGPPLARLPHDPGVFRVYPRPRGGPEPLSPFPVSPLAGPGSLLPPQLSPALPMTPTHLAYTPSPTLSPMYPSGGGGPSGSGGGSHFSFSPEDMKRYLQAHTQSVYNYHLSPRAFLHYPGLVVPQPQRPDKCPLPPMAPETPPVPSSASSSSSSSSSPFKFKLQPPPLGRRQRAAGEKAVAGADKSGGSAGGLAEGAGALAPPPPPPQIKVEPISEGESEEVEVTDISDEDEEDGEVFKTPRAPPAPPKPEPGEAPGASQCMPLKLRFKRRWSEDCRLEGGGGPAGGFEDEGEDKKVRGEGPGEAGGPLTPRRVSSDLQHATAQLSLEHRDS
As to conditions: protein: recombinant; tags: N-terminal GST; dsDNA, one strand shown. The method in brief: as §1

In another assay the target is T7, ETV3L (Homo sapiens, UniProt Q6ZN32 1-361).
T7 sequence: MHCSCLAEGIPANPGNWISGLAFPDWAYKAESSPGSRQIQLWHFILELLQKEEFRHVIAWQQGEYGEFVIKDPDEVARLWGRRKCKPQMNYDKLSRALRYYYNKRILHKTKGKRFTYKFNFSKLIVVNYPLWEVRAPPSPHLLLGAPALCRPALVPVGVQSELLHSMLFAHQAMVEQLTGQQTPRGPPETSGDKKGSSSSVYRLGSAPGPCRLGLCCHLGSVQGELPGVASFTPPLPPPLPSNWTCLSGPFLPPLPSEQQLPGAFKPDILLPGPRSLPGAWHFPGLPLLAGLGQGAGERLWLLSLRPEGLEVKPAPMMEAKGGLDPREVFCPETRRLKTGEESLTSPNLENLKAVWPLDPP
The note with it: protein: recombinant; tags: N-terminal GST; dsDNA, one strand shown. The gist of the method: as §1

A further assay has as its target T8, ETS2 (Homo sapiens, UniProt P15036 1-469).
T8 sequence: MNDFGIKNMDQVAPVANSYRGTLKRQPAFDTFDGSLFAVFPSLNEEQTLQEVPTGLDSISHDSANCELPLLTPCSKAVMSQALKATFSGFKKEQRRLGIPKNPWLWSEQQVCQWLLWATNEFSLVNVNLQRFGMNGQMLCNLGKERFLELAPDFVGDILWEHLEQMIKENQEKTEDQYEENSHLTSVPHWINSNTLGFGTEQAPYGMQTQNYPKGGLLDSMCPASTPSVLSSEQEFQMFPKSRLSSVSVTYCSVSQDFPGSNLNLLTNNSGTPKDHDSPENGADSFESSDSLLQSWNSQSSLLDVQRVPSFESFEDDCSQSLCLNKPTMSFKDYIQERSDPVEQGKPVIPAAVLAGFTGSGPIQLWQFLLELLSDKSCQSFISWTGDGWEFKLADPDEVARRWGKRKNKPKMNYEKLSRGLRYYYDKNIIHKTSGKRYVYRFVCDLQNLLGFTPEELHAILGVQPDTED
The note with it: protein: recombinant; tags: N-terminal GST; dsDNA, one strand shown. The gist of the method:
as §1

The target of another assay is T9, SPDEF (Homo sapiens, UniProt O95238 1-335).
T9 sequence: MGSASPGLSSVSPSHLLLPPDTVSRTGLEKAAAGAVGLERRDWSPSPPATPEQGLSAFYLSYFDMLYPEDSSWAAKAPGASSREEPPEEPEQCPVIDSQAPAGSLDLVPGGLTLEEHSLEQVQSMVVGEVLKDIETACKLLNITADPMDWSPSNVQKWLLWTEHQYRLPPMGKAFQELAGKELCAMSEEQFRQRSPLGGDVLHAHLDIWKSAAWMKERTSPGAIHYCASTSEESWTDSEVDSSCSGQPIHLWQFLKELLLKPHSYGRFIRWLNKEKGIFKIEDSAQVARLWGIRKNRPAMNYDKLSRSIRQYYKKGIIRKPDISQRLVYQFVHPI
The note with it: protein: recombinant; tags: N-terminal GST; dsDNA, one strand shown. The method in brief: as §1

Another assay addresses T10, ETV7 (Homo sapiens, UniProt Q9Y603 1-341).
T10 sequence: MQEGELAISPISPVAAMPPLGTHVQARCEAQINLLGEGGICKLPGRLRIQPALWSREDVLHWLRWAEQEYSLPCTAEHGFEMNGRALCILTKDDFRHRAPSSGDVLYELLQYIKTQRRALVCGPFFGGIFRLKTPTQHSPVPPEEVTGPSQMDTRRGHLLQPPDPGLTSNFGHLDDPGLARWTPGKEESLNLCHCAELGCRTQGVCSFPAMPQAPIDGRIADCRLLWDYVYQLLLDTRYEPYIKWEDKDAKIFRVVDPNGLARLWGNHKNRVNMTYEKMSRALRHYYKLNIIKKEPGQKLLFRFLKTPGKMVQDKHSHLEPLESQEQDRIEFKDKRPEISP
The note with it: protein: recombinant; tags: N-terminal GST; dsDNA, one strand shown. The gist of the method: as §1

For the next assay, the target named is T11, ELF5 (Homo sapiens, UniProt Q9UKW6-2 1-255).
T11 sequence: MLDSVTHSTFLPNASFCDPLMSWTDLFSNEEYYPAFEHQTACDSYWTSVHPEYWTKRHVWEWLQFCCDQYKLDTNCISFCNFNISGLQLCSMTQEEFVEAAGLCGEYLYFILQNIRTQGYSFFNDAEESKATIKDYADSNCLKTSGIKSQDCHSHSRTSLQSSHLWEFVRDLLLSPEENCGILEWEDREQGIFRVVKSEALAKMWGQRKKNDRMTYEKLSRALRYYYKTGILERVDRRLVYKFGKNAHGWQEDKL
As to conditions: protein: recombinant; tags: N-terminal GST; dsDNA, one strand shown. The method in brief:
as §1

The target of a further assay is T12, ETV3 (Homo sapiens, UniProt P41162-2 1-143).
T12 sequence: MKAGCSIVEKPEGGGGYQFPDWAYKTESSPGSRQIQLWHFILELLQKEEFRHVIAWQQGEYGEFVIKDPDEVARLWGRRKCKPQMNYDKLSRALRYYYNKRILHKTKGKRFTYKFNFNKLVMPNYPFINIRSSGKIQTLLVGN
As to conditions: protein: recombinant; tags: N-terminal GST; dsDNA, one strand shown. The method in brief:
as §1

The target of another assay is ETV6 (Homo sapiens, UniProt P41212 1-452). As to conditions: protein: recombinant; tags: N-terminal GST; dsDNA, one strand shown. The method in brief: as §1
Sequence of ETV6 (P41212 whole entry): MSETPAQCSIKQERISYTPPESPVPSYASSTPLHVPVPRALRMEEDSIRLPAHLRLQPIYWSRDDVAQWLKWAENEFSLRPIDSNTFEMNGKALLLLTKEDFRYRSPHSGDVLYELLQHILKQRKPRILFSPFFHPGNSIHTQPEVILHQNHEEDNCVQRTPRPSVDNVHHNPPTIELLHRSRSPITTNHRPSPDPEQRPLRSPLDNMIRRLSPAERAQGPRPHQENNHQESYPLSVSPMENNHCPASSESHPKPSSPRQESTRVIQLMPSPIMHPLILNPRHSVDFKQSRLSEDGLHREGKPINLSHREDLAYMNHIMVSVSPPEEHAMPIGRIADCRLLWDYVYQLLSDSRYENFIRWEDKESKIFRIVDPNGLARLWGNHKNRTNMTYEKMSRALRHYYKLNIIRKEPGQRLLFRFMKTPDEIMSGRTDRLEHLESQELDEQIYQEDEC

Sequence of HSF1 (Q00613 whole entry): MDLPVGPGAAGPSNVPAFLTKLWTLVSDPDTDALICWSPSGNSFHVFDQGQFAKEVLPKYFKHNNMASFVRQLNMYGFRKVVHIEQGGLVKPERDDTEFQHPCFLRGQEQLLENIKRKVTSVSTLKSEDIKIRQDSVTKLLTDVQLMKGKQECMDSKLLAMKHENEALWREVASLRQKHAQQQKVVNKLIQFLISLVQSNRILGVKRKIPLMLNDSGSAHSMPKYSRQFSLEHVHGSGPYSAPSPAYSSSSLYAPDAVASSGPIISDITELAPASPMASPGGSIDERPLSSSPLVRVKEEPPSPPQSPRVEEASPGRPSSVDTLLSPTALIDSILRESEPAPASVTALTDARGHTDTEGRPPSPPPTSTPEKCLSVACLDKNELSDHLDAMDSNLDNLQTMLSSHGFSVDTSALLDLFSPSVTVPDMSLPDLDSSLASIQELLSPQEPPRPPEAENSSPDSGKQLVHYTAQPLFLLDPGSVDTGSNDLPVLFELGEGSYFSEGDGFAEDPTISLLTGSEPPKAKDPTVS
Sequence of ETV5 (P41161 whole entry): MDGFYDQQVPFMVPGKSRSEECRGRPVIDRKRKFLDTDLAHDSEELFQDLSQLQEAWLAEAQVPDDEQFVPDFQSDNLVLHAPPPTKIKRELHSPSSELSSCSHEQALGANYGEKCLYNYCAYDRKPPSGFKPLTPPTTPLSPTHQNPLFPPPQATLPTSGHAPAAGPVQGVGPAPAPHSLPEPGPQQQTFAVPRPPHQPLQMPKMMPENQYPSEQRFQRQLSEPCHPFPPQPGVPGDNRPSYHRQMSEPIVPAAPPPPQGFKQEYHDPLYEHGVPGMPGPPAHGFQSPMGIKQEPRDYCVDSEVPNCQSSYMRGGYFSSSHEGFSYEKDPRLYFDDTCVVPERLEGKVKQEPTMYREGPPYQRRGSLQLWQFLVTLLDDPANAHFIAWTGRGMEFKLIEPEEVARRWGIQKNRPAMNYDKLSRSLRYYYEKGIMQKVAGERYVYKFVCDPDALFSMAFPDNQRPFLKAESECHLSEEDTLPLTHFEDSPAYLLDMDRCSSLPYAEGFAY

For CGATTA, the binding signal with FEV was 1.09 fold enrichment (6-mer frequency, TF over GST control); with ETV5, 1.08 fold enrichment (6-mer frequency, TF over GST control); with HSF1 it was 2.19 fold enrichment (6-mer frequency, TF over GST control); with SPIC, 1.12 fold enrichment (6-mer frequency, TF over GST control); with ELF4 it was 1.14 fold enrichment (6-mer frequency, TF over GST control); in the assay with ELK4, 1.18 fold enrichment (6-mer frequency, TF over GST control). The binding signal with ETV2 was 1.13 fold enrichment (6-mer frequency, TF over GST control); with ELF3, 1 fold enrichment (6-mer frequency, TF over GST control); with CRX, 3.25 fold enrichment (6-mer frequency, TF over GST control); with ETV1 it was 1.13 fold enrichment (6-mer frequency, TF over GST control); with ERF it was 1.07 fold enrichment (6-mer frequency, TF over GST control); in the assay with ETV3L it was 1.23 fold enrichment (6-mer frequency, TF over GST control). For the same sequence, the binding signal in the assay with ETS2 is 1.08 fold enrichment (6-mer frequency, TF over GST control); with SPDEF, 1.09 fold enrichment (6-mer frequency, TF over GST control); with ETV7 it was 1.18 fold enrichment (6-mer frequency, TF over GST control); with ELF5 it was 1.11 fold enrichment (6-mer frequency, TF over GST control); with ETV3 it was 1.18 fold enrichment (6-mer frequency, TF over GST control); in the assay with ETV6, 1.13 fold enrichment (6-mer frequency, TF over GST control).

Source of the values: article PMC7862700, “An all-to-all approach to the identification of sequence-specific readers for epigenetic DNA modifications on cytosine”.
